High-throughput results deposited in PubChem BioAssay by National Center for Advancing Translational Sciences (NCATS).
RECQ1 inh: blocks DNA unwinding by human RECQ1. P46063. RECQ1 DNA unwinding, red fluorescence kinetic read. Potency, µM (titrated, usually from 57.3 µM), for the others: at the highest dose activity, negative = inhibition, hits mostly inhibitors. hit rate 0.54% among 240,000. AID 2549;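 also: plate controls were vehicle for no effect and no enzyme for full effect; nearly all actives have a fitted effect of over 30% in size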
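RECQ1T1 50 nM; forked duplex (20 bp + 30-nt ss tails) 200 nM, ATP 2 mM final; pH 8.0, 2 mM MgCl2, 2.5 ug/ml poly(dI-dC); 15 min compound preincubation; discontinuous kinetic read over 2 h at RT.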
L3MBTL1 inh: inhibitors of human L3MBTL1; Potency, µM (titrated, usually from 57.1 µM), for inactives: at the top dose activity, negative = inhibition, actives largely listed as inhibitors; hit rate 0.66% among 230,000; AID 485360; AlphaScreen L3MBTL1–H3K9me1 peptide binding; Q9Y468; also: nearly all actives have a fitted effect of over 60% in size
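L3MBTL1 50 nM + b-AHA-H3(1-15)K9me1 75 nM, 30 min RT; compound added, 30 min RT; streptavidin donor/Ni-chelate acceptor beads 10 ug/mL each final, 30 min RT dark; AlphaScreen read.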
KDM4E inh: JMJD2E (human) inhibition | B2RXH2 | JMJD2E catalytic domain, FDH-coupled NADH fluorescence (FDH is formaldehyde dehydrogenase) | Potency, µM (titrated, usually from 57.1 µM), for inactives: at the top dose activity change, negative = inhibition, actives largely listed as inhibitors | hit rate 1.6% among 230,000; active = well fitted inhibition curve with a large enough effect, not every such curve was filed as active; inconclusive = small, poorly fitted or top-dose-only effect, or another doubt; inactive = no such curve, though single readings can be large or run the other way;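 also: 0% = wells with enzyme and -100% = buffer wells without enzyme; nearly all actives have a fitted effect of over 50% in size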
Target sequence (B2RXH2 1-337 limits assumed): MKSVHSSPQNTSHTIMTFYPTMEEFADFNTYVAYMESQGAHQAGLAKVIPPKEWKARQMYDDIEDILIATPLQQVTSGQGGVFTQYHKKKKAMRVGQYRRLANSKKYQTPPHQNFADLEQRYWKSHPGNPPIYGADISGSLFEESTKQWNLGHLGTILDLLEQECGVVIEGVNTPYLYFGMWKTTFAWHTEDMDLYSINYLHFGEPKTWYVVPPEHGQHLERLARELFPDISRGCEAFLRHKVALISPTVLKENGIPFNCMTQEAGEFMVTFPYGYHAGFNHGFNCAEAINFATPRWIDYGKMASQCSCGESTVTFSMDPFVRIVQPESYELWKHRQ
BLM helicase inh: inhibitors of human Bloom syndrome helicase BLM. recombinant BLM DNA unwinding, fluorescence dequenching. Potency, µM (top dose mostly 56.1 µM), for the others: at the highest dose activity change, negative = inhibition, most hits filed as inhibitors. hit rate 0.2% among 350,000. AID 2528;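 also: plate controls were vehicle for no effect and no enzyme for full effect; nearly all actives have a fitted effect of over 35% in size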
APEX1 inh: APE1 (human) endonuclease inhibition; P27695; recombinant APE1, TAMRA/BHQ-2 abasic DNA cleavage fluorescence; Potency, µM (doses to about 65.8 µM), inactives show at the top dose activity change, negative = inhibition, most hits filed as inhibitors; hit rate 0.35% among 350,000; AID 2517;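 also: plate controls were vehicle for no effect and reference inhibitor for full effect; nearly all actives have a fitted effect of over 55% in size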
Target sequence (P27695 whole entry, looked up): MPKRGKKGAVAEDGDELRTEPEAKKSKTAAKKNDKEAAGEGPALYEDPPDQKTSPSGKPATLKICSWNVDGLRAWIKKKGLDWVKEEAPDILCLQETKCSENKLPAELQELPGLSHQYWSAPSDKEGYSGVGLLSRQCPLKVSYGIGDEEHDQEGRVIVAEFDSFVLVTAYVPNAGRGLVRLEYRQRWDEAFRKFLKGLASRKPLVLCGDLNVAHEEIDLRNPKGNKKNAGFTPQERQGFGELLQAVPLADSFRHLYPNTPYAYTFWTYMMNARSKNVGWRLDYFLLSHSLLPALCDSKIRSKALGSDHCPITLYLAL
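Readout is kinetic fluorescence (ex 525, em 598 nm) from cleavage of 50 nM TAMRA/BHQ-2 THF abasic duplex by 0.75 nM APE1, compound added 15 min beforehand at RT.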
* marks the source's active call; other numbers are inactive results; i = inactive; ? = inconclusive; . = not tested or not shown; ! = not active in a repeat; [ ] = dose if it differs, or a comment. This is one part of a sample in which hits are shown more often than they occur. Unless noted, calls follow the shape of the dose curve; as a rule, active = well fitted curve in the direction sought with a large enough effect; inconclusive = small, poorly fitted or top-dose-only effect, or another doubt; inactive = no such curve, though single readings can be large; an effect the other way counts as inactive or inconclusive. Unless noted, % is scaled to controls: 0 for no effect and ±100 for the full control effect; potency is read from the fitted curve at half-maximal effect.

SMILES	RECQ1 inh	L3MBTL1 inh	KDM4E inh	BLM helicase inh	APEX1 inh
O=C(COC(=O)c1ccc([N+](=O)[O-])s1)NC(=O)NCc1ccccc1	i	11µM*	1%	-13%	?
O=C(O)CN1C(=O)/C(=C/c2ccc(N3CCCCC3)o2)SC1=S	-3%	32µM*	32µM*	-3%	1%
CC1(OC(=O)CCc2ccccc2)C(=O)C=C2C=C(c3ccc(C#N)cc3)N(C3CCCC3)C=C2C1=O (centres undefined)	7%[11.5 µM]	.	20µM*	-7%[12.4 µM]	?
O=C(O)c1ccc2c(c1)C(=O)/C(=C\c1ccco1)C2=O	?	3.2µM*	-29%	140%	7.9µM*
COc1ccccc1C(=O)NC(CCSC)C(=O)OCC(=O)NC(=O)NCc1ccco1 (centres undefined)	-24%	-10%	-4%	-10%	?
Oc1ccc(NC(=S)Nc2ccc(F)cc2)cc1	.	-8%	.	-8%	26%
COc1ccc(C(=O)OCC(=O)c2cc(OC)ccc2OC)c(OC)c1	i	-1%	-12%	-2%	9%
CC(C)C(=O)N(c1cc2sc(=O)oc2c2ccccc12)S(=O)(=O)c1cccs1	-6%	.	10µM*	-8%	-3%
Cc1cccc(NS(=O)(=O)c2cc3c4c(c2)C(C)C(=O)N4CCC3)c1 (centres undefined)	.	.	.	-2%	29%
Cc1ccc(OCc2ccc(C(=O)Nc3cc(C)on3)o2)c([N+](=O)[O-])c1	.	.	.	2%	-18%
CCOc1cccc(/C=N/NC(=S)Nc2cc(S(=O)(=O)N3CCOCC3)ccc2N2CCOCC2)c1O	-4%	?	32µM*	-5%	-5%
COc1ccccc1NC(=S)NNC(=O)c1ccc(O)cc1	-15%	.	2%	0%	3%
Clc1cccc(Cl)c1C1Nc2cccc3cccc(c23)N1	.	14µM*	.	-12%	35%
COC(=O)C1=C(C)N(c2cc(C)cc(C)c2)/C(=C/c2ccco2)C1=O	-15%	13µM*	-26%	-11%	?
Oc1c(CN2CCc3ccccc3C2)cc(Cl)c2cccnc12	5%	.	22µM*	-1%	9%
COCc1cc(=O)oc2cc(NC(=O)c3ccc(C(C)(C)C)cc3)ccc12	.	.	.	-6%	12%
CC(C)(C)c1ccc2c(c1)OC(C(=O)N/N=C\c1ccc(-c3cccc(C(=O)O)c3)o1)CO2 (centres undefined)	-1%	16µM*	?	-8%	?
O=S(=O)(NC1CCCC1)c1ccccc1Br	-1%	.	22%	0%	0%
Cc1ccc(S(=O)(=O)Oc2ccc(N=Nc3ccc(-c4ccc(N=Nc5c(O)ccc6cc(S(=O)(=O)O)cc(S(=O)(=O)O)c56)c(C)c4)cc3C)cc2)cc1	25µM*	.	.	.	35µM*
O=C(CNC(=O)c1ccccc1)NCC1COc2ccccc2O1 (centres undefined)	i	.	10%	-4%	0%
CN(C)c1cncc(C(=O)O)c1	-18%	.	?	-16%	17%
COc1ccccc1OCCNC(=O)c1ccco1	.	.	.	-1%	-6%
Cc1cccc(NC(=O)C(=O)NCCc2csc(-c3ccc(C(F)(F)F)cc3)n2)c1C	.	.	.	1%	.
Cc1cc(O)c2c(c1O)C(=O)C(O)=C(O)C2=O	10µM*	.	?	-28%	6.3µM*
Cc1cc(C)c2nc(C)cc(N/N=C/c3ccc(O)cc3)c2c1	.	-7%	.	32µM*	?
SMILES	RECQ1 inh	L3MBTL1 inh	KDM4E inh	BLM helicase inh	APEX1 inh
CCOc1ccc(C(NC(=O)CC)c2c(O)ccc3ccccc23)cc1 (centres undefined)	.	1%	.	-8%	-18%
O=C(O)CC/C(=C\c1cc([N+](=O)[O-])ccc1Cl)c1nc2ccccc2s1	4%	2%	-3%	0%	-4%
O=C(N/N=C/c1cc2ccccc2nc1Cl)c1ccncc1	-1%	3%	-10%	-7%	-4%
O=C1CC(c2ccccc2)Cc2nc3ncnn3cc21 (centres undefined)	i	.	-25%	2%	-3%
CCN(CC)c1ccc(N=Cc2ccccc2[N+](=O)[O-])cc1	-10%	28µM*	5µM*	-9%	-1%
CC[n+]1ccc(C)c2cc(P(=O)(c3ccccc3)c3ccccc3)ccc21	-17%	.	25µM*	-4%	-2%
C=CCN1C=C2C(=O)C(C)(OC(=O)c3cccs3)C(=O)C=C2C=C1CCCC(=O)OC (centres undefined)	-11%[11.5 µM]	.	16µM*!	-2%[12.4 µM]	-9%[12.4 µM]
CC(C)C(C)(C#N)NC(=O)CSc1nc2scc(-c3ccco3)c2c(=O)n1-c1ccccc1 (centres undefined)	20µM*	-1%	?	?	?
O=[N+]([O-])c1ccc(N/N=C/c2ccc(O)c(O)c2O)c(S(=O)(=O)N2CCOCC2)c1	?	-25%	7.9µM*	-25%	?
COc1ccc(S(=O)(=O)N2CCCCC2)cc1NC(=O)CCc1nc2ccccc2c(=O)[nH]1	.	-1%	.	.	19%
Cc1cc(Cl)ccc1N=c1ssnc1Cl	i	.	11µM*	0%	13%
Cc1ccc(C2CC(=O)NC(SCc3ccccc3)=C2C#N)o1 (centres undefined)	5%	18µM*	6%	-8%	4%
CCCCNc1cc(C(=O)O)cc(S(N)(=O)=O)c1Oc1ccccc1	-6%	-3%	25µM*	-8%	10%
COc1ccc(NC(=O)CN2C(=O)S/C(=C/c3cccn3-c3ccc(C(=O)O)cc3)C2=O)cc1	.	.	.	?	1.7µM*
CCOC(=O)c1sc(N2N=C(C)/C(=C\c3ccc(OCC(=O)OC)cc3)C2=O)nc1C	-5%	25%	22µM*	-2%	15%
S=C(Nc1ccc(Cl)cc1)Nc1cccc2cnccc12	-7%	0%	14µM*	-17%	6%
CC(C)[C@H]1C(=O)Nc2ccccc2N1C(=O)N[C@@H](Cc1ccccc1)C(=O)N[C@H](Cc1ccccc1)C(=O)O	.	.	.	-2%	1%
CCCCn1c(N)c(N(CCOC)C(=O)c2ccc(S(=O)(=O)N(CC)c3ccccc3)cc2)c(=O)[nH]c1=O	.	21%	.	.	28%
Nc1ccc(OC(=O)Nc2ccc(O)cc2)cc1	-14%	.	18µM*	?	?
CCC(=O)N1CCc2cc(Br)cc(S(=O)(=O)CCC(=O)N(C)c3cccc(C)c3)c21	.	28µM*	.	-2%	-20%
CCCOC(=O)c1sc2nc3c(cc2c1N)C(=O)CCC3	i	.	-5%	-5%	1%
Cn1nc(-c2ccc(Cl)cc2)nc2c(=O)n(C)c(=O)nc1-2	1.6µM*	?	?	5.6µM*	?
O=C(NNC(=O)C1CCCC1)c1ccccc1F	.	.	.	-2%	2%
CC(=O)Nc1ccc(C(=O)N/N=C/c2cc(Br)cc(Br)c2O)cc1	i	-12%	-8%	-2%	-3%
